The structures appear in SMILES notation. A number with no mark means an inactive call. Results filed as inconclusive are left out. Calls of active or inactive are those of the source. The call rests on the fitted dose curve; in most records, active means well fitted curve in the direction sought with a large enough effect in the repeat runs; inconclusive means weak or mixed curves; inactive means no such curve, though single readings can be large; an effect the other way counts as inactive or inconclusive.

We go through eleven molecules from PubChem BioAssay (Tox21).

Test [1] is described as follows: A CellTox Green Cytotoxicity Assay to monitor cytotoxicity in HEK293 cells - 40 hour (AID 1224871). Further: nearly all actives have a fitted effect of over 45% in size. Further: potency means the concentration at half of the fitted maximal effect. The method in brief: (§1)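 Each value comes from one timepoint of a single continuous run in which HEK293 cells with CellTox Green were exposed to compound for up to 40 h at 37 C, dye fluorescence rising with cell death.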
Test [2] can be described thus: qHTS RealTime-Glo MT Cell Viability Assay in HEK293 cells - 16 hour (AID 1224872). Further: nearly all actives have a fitted effect of over 50% in size. Further: potency means the concentration at half of the fitted maximal effect. The method in brief: (§2)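 Viability tracked continuously by luminescence as live cells reduce a prosubstrate for NanoLuc; HEK293 cells preincubated 5 h, compound-treated at 37 C, and read at 0, 8, 16, 24, 32 and 40 h.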
Background: In qHTS, concentration-response curves come from the screen itself.

Test [3] can be described thus: qHTS RealTime-Glo MT Cell Viability Assay in HepG2 cells - 8 hour (AID 1224873). Further: nearly all actives have a fitted effect of over 55% in size. Further: potency means the concentration at half of the fitted maximal effect. The method in brief: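 HepG2 cells mixed with RealTime-Glo MT reagents (NanoLuc plus cell-permeant prosubstrate) were seeded at 600 cells/well, incubated 5 h at 37 C/5% CO2, then pinned with compounds in DMSO; nonlytic luminescence tracked viability during 40 h treatment.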
Test [4] is described as follows: qHTS RealTime-Glo MT Cell Viability Assay in HEK293 cells - 40 hour (AID 1224874). Further: nearly all actives have a fitted effect of over 50% in size. Further: potency means the concentration at half of the fitted maximal effect. The settings on record: RealTime-Glo luminescence; max response: stronger effect = lower value. The method in brief: (§3)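 qHTS format; HEK293 cells with NanoLuc/prosubstrate reagent, 37 C/5% CO2 for 5 h pre-dosing; compounds 23 nL in DMSO; luminescence at each time point reflects viable cells.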

A short description of test [5]: A CellTox Green Cytotoxicity Assay to monitor cytotoxicity in HEK293 cells - 24 hour (AID 1224875). Further: nearly all actives have a fitted effect of over 45% in size. Further: potency means the concentration at half of the fitted maximal effect. The method in brief: as §1
A short description of test [6]: A CellTox Green Cytotoxicity Assay to monitor cytotoxicity in HepG2 cells - 16 hour (AID 1224876). Further: nearly all actives have a fitted effect of over 45% in size. Further: potency means the concentration at half of the fitted maximal effect. Summed up:
(§4)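 Continuous culture of HepG2 cells with a membrane-impermeant DNA dye; rising fluorescence marks dead cells. Compound exposure lasted up to 40 h at 37 C, with reads every 8 h from 0 h.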

Test [7] can be described thus: qHTS RealTime-Glo MT Cell Viability Assay in HepG2 cells - 32 hour (AID 1224877). Further: nearly all actives have a fitted effect of over 55% in size. Further: potency means the concentration at half of the fitted maximal effect. Summed up:
(§5)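 Viability was tracked continuously by NanoLuc luminescence from prosubstrate reduced by living HepG2 cells, at successive time points over 40 h of compound exposure. Cells with reagent were preincubated 5 h at 37 °C before compound addition.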

Test [8] can be described thus: A CellTox Green Cytotoxicity Assay to monitor cytotoxicity in HepG2 cells - 24 hour (AID 1224878). Further: nearly all actives have a fitted effect of over 45% in size. Further: potency means the concentration at half of the fitted maximal effect. Summed up:
as §4

The nature of test [9]: A CellTox Green Cytotoxicity Assay to monitor cytotoxicity in HepG2 cells - 40 hour (AID 1224879). Further: nearly all actives have a fitted effect of over 40% in size. Further: potency means the concentration at half of the fitted maximal effect. Summed up:
as §4

Test [10] is described as follows: qHTS RealTime-Glo MT Cell Viability Assay in HEK293 cells - 0 hour (AID 1224880). Summed up: as §3
Test [11] is described as follows: A CellTox Green Cytotoxicity Assay to monitor cytotoxicity in HEK293 cells - 32 hour (AID 1224881). Further: nearly all actives have a fitted effect of over 40% in size. Further: potency means the concentration at half of the fitted maximal effect. The method in brief: as §1
Test [12] can be described thus: A CellTox Green Cytotoxicity Assay to monitor cytotoxicity in HepG2 cells - 0 hour (AID 1224882). Further: nearly all actives have a fitted effect of over 35% in size. Summed up:
as §4

A short description of test [13]: A CellTox Green Cytotoxicity Assay to monitor cytotoxicity in HepG2 cells - 32 hour (AID 1224883). Further: nearly all actives have a fitted effect of over 50% in size. Further: potency means the concentration at half of the fitted maximal effect. The method in brief: as §4
A short description of test [14]: A CellTox Green Cytotoxicity Assay to monitor cytotoxicity in HEK293 cells - 8 hour (AID 1224884). Further: nearly all actives have a fitted effect of over 35% in size. Further: potency means the concentration at half of the fitted maximal effect. The method in brief: as §1
The nature of test [15]: qHTS RealTime-Glo MT Cell Viability Assay in HepG2 cells - 16 hour (AID 1224885). Further: nearly all actives have a fitted effect of over 50% in size. Further: potency means the concentration at half of the fitted maximal effect. The method in brief:
as §5

Test [16] is described as follows: qHTS RealTime-Glo MT Cell Viability Assay in HEK293 cells - 24 hour (AID 1224886). Further: nearly all actives have a fitted effect of over 50% in size. Further: potency means the concentration at half of the fitted maximal effect. Summed up:
as §2

Test [17] is described as follows: qHTS RealTime-Glo MT Cell Viability Assay in HEK293 cells - 8 hour (AID 1224887). Further: nearly all actives have a fitted effect of over 50% in size. Further: potency means the concentration at half of the fitted maximal effect. The method in brief: as §3
Test [18] in a line: A CellTox Green Cytotoxicity Assay to monitor cytotoxicity in HEK293 cells - 16 hour (AID 1224888). Further: nearly all actives have a fitted effect of over 35% in size. Further: potency means the concentration at half of the fitted maximal effect. The method in brief: as §1
Test [19] can be described thus: qHTS RealTime-Glo MT Cell Viability Assay in HepG2 cells - 0 hour (AID 1224889). Further: nearly all actives have a fitted effect of over 50% in size. Summed up:
as §5

A short description of test [20]: A CellTox Green Cytotoxicity Assay to monitor cytotoxicity in HepG2 cells - 8 hour (AID 1224890). Further: nearly all actives have a fitted effect of over 45% in size. Further: potency means the concentration at half of the fitted maximal effect. Summed up: as §4
On the % scale 0 is the no-effect control and ±100 the full control effect.

Turning to `Cc1cccc(CN2CCN(C(c3ccccc3)c3ccc(Cl)cc3)CC2)c1` (centres undefined), the Potency result in test [1], in test [2], in test [3], in [5], in test [6] and in test [7] was “inactive” throughout. Also, the Potency entry in test [8], in test [9], in test [10], in test [11], in [12] and in [13] was “inactive” in each case. In addition, the Potency result in test [14], in test [15], in [16], in test [17], in test [18] and in [19] was “inactive” each time. The Potency result in test [20] is “inactive”. In addition, the max response in test [4] was -13.7%.

Turning to `Clc1ccc(C(Cn2ccnc2)OCc2ccc(Sc3ccccc3)cc2)c(Cl)c1` (centres undefined), the Potency result in [1], in test [2], in [3], in test [5], in test [6] and in [7] was “inactive” throughout. The Potency result in test [8], in [9], in [10], in test [11], in test [12] and in [13] was “inactive” each time. For the same molecule, the Potency result in test [15], in test [16], in [17], in test [18] and in [20] was “inactive” throughout. The max response in test [4] was -2.43%.

`NC(=O)NS(=O)(=O)c1ccc(N)cc1`: the Potency result in test [1], in test [2], in test [3], in test [5], in test [6] and in [7] was “inactive” each time. In addition, the Potency entry in test [8], in test [9], in test [10], in test [11], in test [12] and in test [13] was “inactive” throughout. In addition, the Potency entry in test [14], in [15], in test [16], in test [17] and in [20] was “inactive” in each case. Further, the max response in test [4] was 2.7%.

Consider `CSc1ccc(/C=C2/C(C)=C(CC(=O)O)c3cc(F)ccc32)cc1`, for which the Potency result in test [1], in [2], in test [3], in test [5], in test [6] and in [7] was “inactive” each time. Also, the Potency entry in test [8], in [9], in test [10], in test [11], in test [12] and in [13] was “inactive” each time. Besides, the Potency entry in [15], in test [16], in test [17], in test [18], in test [19] and in [20] was “inactive” each time. Also, the max response in [4] is 9.83%.

In the case of `CC(C)(C)c1ccc(C(=O)CCCN2CCC(OC(c3ccccc3)c3ccccc3)CC2)cc1`, the Potency in test [1] is 23.9 µM (active); in [2], 8.49 µM (active); in test [3] it was 19 µM (active); in test [4] it was 9.52 µM (active); in test [5], 21.3 µM (active); in [6], 23.9 µM (active). The Potency is 19 µM (active) in [7]; 23.9 µM (active) in test [8]; 19 µM (active) in test [9]; 23.9 µM (active) in [11]; 21.3 µM (active) in [13]; 21.3 µM (active) in test [15]. Further, the Potency in test [16] is 8.49 µM (active); in test [17], 9.52 µM (active); in test [18] it was 21.3 µM (active); in test [20], 23.9 µM (active). For the same molecule, the Potency result in [10] is “inactive”.

Take `N#CC1(c2ccc(F)cc2)CCC(=O)CC1`: the Potency result in test [1], in test [2], in test [3], in test [5], in test [6] and in test [7] was “inactive” each time. Moreover, the Potency entry in test [8], in test [9], in test [10], in test [11], in test [12] and in test [13] was “inactive” in each case. For the same molecule, the Potency entry in [14], in test [15], in test [16], in [17], in test [18] and in test [20] was “inactive” throughout. In test [4], the max response is 6.72%.

As for `CCCCCCCCCCn1cc[n+](CCCCCCCCCC)c1C`, the Potency was 19.5 µM (active) in [1]; 6.93 µM (active) in [2]; 49 µM (active) in [3]; 0.979 µM (active) in test [4]; 17.4 µM (active) in test [5]; 21.9 µM (active) in test [6]. The Potency is 19.5 µM (active) in test [7]; 17.4 µM (active) in test [8]; 15.5 µM (active) in test [9]; 19.5 µM (active) in [11]; 17.4 µM (active) in [13]; 19.5 µM (active) in test [14]. Further, the Potency is 21.9 µM (active) in test [15]; 2.19 µM (active) in [16]; 21.9 µM (active) in test [17]; 19.5 µM (active) in test [18]; 39 µM (active) in test [20]. The Potency entry in test [10] and in [19] was “inactive” throughout.

Turning to `CCCCCCCCCCCCCC[P+](CCCC)(CCCC)CCCC` (tested in a mixture with another compound), the Potency in test [1] was 15.6 µM (active); in test [2], 8.76 µM (active); in test [3] it was 19.6 µM (active); in [4], 0.349 µM (active); in test [5], 17.5 µM (active); in test [6], 19.6 µM (active). In addition, the Potency in test [7] is 19.6 µM (active); in test [8] it was 15.6 µM (active); in test [9], 13.9 µM (active); in test [11], 15.6 µM (active); in test [13], 15.6 µM (active); in [14], 19.6 µM (active). The Potency is 19.6 µM (active) in [15]; 1.96 µM (active) in test [16]; 15.6 µM (active) in [17]; 17.5 µM (active) in test [18]; 22 µM (active) in test [20]. In addition, the Potency entry in test [10], in test [12] and in test [19] was “inactive” throughout.

Turning to `O=c1[nH]cnc2nc[nH]c12`, the Potency result in [1], in test [2], in [3], in [5], in [6] and in [7] was “inactive” throughout. The Potency result in test [8], in test [9], in test [10], in [11], in test [12] and in [13] was “inactive” throughout. Also, the Potency result in [14], in [15], in [16], in test [17], in [18] and in test [19] was “inactive” each time. Moreover, the Potency result in [20] was “inactive”. In test [4], the max response was 3.71%.

Consider `O=[N+]([O-])c1cc([N+](=O)[O-])c2ccc(S(=O)(=O)O)cc2c1O`, for which the Potency result in test [1], in test [2], in test [3], in test [5], in test [6] and in test [7] was “inactive” throughout. Besides, the Potency entry in test [8], in test [9], in test [10], in test [11], in test [12] and in test [13] was “inactive” each time. Further, the Potency entry in [14], in test [15], in test [16], in [17], in [18] and in test [19] was “inactive” throughout. Moreover, the Potency result in test [20] is “inactive”. Besides, the max response in test [4] was -17.1%.

Turning to `COC(=O)c1cc(Cl)ccc1OC`, the Potency result in [1], in [2], in [3], in [5], in [6] and in [7] was “inactive” in each case. Also, the Potency entry in test [8], in [9], in test [10], in test [12], in test [13] and in [14] was “inactive” throughout. The Potency entry in test [15], in [16], in test [17], in test [18], in [19] and in test [20] was “inactive” in each case. Also, in [4], the max response is 6.18%.
